Tests used:
Assay in all cases: log2 ratio of Biotin-Ahx-Ub-VS probe labelling (fragment/DMSO); higher = less target engagement (more negative = stronger competition), active = hit call of the paper (q ≤ 0.05, log2 ratio ≤ -1)
Conditions in all cases: compound concentration: 200 uM; treatment time: 3 h
USP19 = target: T1, USP19 (UniProt O94966)
T1 sequence (whole entry): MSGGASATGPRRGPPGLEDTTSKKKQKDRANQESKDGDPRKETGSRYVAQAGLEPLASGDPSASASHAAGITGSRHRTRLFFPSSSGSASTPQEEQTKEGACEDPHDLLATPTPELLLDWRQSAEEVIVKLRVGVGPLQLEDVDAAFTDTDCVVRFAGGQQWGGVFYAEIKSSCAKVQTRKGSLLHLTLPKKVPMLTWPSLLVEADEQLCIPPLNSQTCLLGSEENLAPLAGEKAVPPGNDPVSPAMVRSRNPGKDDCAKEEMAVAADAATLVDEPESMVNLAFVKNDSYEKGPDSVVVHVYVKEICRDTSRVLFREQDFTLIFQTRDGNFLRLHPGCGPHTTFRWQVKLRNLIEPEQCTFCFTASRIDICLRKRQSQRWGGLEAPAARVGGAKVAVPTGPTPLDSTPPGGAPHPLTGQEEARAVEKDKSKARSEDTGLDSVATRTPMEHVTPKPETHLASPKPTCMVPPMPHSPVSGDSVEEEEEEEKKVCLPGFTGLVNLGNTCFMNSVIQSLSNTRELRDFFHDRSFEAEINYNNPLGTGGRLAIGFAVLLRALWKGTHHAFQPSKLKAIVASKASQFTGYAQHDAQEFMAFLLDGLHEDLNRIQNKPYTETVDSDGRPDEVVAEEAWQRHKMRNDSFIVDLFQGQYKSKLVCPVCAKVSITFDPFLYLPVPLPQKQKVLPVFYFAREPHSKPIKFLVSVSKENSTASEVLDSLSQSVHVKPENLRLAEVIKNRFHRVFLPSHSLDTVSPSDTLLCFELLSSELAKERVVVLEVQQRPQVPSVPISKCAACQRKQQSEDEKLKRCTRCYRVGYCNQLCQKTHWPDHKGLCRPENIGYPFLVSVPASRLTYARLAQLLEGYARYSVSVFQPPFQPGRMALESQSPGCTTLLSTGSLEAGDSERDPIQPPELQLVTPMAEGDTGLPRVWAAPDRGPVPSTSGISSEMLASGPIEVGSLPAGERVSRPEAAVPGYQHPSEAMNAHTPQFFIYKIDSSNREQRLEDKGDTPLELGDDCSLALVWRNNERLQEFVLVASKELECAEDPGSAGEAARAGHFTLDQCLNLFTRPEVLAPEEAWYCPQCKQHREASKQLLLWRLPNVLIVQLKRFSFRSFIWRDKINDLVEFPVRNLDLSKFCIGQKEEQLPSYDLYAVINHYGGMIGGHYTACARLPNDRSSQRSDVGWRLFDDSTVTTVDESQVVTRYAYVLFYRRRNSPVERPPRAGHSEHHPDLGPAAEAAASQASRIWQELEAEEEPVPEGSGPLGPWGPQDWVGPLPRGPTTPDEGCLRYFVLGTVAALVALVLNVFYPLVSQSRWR
How it was run: (§1)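 Average log2 ratios of fragment over vehicle were obtained by unpaired t-test from global-median-normalised Spectronaut label-free quantities. Proteins with ≥2 unique peptides were included. HEK293T lysate (495 µg per sample) was treated in triplicate with fragment at 200 µM or vehicle for 3 h, then with Biotin-Ahx-Ub-VS at 0.5 µM final for 1 h, and labelled DUBs were NeutrAvidin-enriched and run by diaPASEF LC-MS/MS.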

USP22 = target: T2, USP22 (UniProt Q9UPT9)
T2 sequence (whole entry): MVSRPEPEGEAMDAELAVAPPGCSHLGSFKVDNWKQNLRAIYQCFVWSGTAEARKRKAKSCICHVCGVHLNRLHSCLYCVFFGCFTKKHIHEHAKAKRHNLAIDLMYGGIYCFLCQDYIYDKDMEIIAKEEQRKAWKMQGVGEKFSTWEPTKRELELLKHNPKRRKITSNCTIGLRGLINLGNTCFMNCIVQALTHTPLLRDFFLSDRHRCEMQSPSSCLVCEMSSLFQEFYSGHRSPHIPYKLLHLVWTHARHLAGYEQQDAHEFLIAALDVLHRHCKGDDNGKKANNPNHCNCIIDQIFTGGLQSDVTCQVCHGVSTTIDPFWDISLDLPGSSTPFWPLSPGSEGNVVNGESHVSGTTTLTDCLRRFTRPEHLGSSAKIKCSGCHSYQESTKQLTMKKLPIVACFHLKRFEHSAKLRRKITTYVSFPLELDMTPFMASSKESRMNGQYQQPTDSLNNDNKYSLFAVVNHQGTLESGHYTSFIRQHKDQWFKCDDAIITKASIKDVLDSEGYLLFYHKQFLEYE
How it was run: as §1

USP24 = USP24 (UniProt Q9UPU5)
How it was run: as §1

USP25 = target: T3, USP25 (UniProt Q9UHP3)
T3 sequence (whole entry): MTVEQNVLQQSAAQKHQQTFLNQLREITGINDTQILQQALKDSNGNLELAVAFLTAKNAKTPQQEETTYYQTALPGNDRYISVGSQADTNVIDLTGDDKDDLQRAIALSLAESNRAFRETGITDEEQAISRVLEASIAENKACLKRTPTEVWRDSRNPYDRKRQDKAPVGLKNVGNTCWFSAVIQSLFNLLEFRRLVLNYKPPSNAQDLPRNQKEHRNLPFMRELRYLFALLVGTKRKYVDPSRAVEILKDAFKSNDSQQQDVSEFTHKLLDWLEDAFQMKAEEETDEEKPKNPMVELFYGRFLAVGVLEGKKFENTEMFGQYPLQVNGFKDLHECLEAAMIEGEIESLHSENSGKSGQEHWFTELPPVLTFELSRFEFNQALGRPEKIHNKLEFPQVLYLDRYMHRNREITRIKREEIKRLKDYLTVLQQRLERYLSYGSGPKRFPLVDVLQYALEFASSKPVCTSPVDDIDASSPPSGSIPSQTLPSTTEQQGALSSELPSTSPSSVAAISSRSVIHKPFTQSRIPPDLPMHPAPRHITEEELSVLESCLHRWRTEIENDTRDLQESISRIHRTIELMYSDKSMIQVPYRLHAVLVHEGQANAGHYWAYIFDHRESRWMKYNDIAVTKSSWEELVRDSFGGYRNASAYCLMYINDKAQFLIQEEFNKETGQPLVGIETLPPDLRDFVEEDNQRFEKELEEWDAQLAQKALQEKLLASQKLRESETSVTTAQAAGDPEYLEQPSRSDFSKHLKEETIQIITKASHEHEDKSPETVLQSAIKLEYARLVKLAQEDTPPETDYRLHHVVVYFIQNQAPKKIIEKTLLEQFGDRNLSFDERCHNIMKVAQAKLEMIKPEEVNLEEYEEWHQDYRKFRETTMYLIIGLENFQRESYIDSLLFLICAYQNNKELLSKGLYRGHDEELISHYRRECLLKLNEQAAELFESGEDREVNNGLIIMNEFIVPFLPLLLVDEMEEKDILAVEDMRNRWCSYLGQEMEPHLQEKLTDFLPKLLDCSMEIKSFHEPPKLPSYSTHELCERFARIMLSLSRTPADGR
How it was run: as §1

USP28 = target: T4, USP28 (UniProt Q96RU2)
T4 sequence (whole entry): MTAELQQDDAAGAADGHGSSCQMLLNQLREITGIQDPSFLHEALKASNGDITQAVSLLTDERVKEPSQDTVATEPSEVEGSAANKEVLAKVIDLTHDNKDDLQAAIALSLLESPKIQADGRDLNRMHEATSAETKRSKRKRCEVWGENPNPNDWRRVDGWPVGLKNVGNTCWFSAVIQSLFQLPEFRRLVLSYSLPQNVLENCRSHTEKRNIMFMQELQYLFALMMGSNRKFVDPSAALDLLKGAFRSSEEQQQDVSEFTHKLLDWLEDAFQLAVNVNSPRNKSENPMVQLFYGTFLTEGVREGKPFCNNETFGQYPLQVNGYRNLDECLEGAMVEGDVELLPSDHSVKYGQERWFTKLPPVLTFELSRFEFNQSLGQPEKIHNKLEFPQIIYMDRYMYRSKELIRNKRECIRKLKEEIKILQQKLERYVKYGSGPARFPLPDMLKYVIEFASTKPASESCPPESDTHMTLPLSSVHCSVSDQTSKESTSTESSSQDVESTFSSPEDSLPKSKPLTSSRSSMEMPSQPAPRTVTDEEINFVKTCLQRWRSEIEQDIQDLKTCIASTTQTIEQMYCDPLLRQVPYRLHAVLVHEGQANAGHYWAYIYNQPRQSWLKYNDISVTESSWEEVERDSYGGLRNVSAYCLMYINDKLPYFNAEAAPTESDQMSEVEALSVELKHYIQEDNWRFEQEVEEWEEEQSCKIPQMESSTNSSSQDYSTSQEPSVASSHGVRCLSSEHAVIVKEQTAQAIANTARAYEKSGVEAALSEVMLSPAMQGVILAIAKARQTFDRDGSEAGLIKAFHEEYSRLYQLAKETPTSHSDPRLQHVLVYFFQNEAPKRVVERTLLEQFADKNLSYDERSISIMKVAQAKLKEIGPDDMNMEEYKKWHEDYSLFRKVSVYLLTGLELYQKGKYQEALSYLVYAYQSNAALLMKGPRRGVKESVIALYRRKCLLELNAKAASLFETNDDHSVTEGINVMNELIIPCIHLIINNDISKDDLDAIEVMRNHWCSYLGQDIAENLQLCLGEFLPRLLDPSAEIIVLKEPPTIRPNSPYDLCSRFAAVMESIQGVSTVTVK
How it was run: as §1

Measured: log2 ratio of Biotin-Ahx-Ub-VS probe labelling

Chain of USP24 (Q9UPU5 whole entry): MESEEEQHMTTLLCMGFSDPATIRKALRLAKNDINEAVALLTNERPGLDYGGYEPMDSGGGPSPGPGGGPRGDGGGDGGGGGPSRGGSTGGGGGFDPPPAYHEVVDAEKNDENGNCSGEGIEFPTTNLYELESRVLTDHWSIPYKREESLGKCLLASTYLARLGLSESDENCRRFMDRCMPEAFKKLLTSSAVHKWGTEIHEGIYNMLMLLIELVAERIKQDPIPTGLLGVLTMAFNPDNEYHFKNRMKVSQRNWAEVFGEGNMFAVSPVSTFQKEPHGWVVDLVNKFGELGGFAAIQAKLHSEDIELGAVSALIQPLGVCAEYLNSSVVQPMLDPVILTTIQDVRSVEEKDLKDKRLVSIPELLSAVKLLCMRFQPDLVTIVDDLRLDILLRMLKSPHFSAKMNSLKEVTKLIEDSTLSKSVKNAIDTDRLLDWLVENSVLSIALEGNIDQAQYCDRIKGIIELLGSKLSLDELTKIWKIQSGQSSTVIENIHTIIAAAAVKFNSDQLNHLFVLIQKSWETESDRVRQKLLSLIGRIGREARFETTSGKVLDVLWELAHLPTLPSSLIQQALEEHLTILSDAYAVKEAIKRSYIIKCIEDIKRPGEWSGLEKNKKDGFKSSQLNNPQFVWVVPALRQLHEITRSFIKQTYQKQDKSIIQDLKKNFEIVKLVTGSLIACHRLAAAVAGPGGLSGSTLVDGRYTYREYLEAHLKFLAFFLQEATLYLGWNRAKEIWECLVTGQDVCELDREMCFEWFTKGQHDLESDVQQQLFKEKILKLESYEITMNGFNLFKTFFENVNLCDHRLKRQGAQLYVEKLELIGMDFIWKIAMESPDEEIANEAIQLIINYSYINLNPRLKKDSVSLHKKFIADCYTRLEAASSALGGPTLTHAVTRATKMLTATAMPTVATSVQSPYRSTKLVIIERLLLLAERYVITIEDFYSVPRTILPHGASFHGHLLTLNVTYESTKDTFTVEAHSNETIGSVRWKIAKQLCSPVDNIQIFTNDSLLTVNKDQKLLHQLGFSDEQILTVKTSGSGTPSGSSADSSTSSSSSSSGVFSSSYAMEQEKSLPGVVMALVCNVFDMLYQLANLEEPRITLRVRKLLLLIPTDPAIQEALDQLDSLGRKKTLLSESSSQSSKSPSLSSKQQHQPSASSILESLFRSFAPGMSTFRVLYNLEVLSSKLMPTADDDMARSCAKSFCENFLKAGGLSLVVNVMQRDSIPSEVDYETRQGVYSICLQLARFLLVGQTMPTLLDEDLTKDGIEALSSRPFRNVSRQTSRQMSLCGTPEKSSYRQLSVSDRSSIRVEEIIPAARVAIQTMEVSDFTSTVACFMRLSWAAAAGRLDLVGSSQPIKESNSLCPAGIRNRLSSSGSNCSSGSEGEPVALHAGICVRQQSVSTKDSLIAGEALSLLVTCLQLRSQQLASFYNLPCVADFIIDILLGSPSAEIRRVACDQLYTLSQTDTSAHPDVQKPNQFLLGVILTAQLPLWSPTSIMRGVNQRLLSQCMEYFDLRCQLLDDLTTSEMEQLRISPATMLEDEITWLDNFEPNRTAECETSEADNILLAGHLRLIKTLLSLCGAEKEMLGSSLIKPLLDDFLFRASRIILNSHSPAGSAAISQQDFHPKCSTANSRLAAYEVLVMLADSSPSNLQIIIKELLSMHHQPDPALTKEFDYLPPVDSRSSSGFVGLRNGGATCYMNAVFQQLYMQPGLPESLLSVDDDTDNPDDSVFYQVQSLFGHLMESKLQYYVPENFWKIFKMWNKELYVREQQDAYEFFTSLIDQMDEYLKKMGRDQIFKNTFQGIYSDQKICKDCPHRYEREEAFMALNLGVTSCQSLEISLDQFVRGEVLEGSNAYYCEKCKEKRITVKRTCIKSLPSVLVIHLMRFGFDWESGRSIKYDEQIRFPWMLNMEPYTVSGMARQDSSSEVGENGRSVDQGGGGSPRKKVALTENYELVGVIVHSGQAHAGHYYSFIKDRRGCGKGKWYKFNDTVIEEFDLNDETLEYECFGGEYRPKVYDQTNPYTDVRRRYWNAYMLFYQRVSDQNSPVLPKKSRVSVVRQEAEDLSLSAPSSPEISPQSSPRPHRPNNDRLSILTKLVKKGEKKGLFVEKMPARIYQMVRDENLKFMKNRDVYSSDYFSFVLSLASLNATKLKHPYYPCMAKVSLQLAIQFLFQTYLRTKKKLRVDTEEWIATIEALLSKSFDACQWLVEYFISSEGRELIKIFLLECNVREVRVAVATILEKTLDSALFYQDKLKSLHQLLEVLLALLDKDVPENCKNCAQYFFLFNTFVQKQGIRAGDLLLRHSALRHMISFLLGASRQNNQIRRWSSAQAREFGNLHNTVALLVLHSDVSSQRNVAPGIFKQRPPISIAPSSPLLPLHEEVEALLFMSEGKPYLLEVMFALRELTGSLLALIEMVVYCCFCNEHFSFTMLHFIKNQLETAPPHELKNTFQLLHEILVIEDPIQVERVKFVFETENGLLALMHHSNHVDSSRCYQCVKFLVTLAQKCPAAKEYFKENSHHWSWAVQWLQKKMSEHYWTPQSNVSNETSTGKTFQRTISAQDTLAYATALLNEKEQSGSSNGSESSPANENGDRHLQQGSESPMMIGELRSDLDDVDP

Cc1nc(CC2CCN(C(=O)CCl)CC2)no1
inactive: USP19 -0.747 | USP22 -0.386 | USP24 -0.783 | USP25 -0.763 | USP28 -0.873
